Experiment [1] deals with PRMT1 (protein arginine N-methyltransferase 1). Nature of the experiment: small molecules binding arginine methyltransferase PRMT1 – biochemical, small-molecule microarray, 635 nm fluorescence, primary screen (AID 1088).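 Further: binding of Prmt1 protein to compounds spotted on small-molecule microarray slides.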 The following applies: higher = more signal.
Experiment [2] in a line: growth effects on S. cerevisiae YJM789 – YJM789 clinical isolate, OD600, 24 h, basal, primary screen (AID 1089).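 Further: growth of clinical yeast isolate S. cerevisiae YJM 789 seeded 1000 cells per well; test concentration not given here.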 As to conditions: higher = more signal, called active from +8 up or from −8 down.
A short description of experiment [3]: S. pombe growth modifiers, basal conditions – strain 972, OD600, 24 h, no modulator, primary screen (AID 1090).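 Further: basal condition with compound alone and no growth modifier present; test concentration not given here.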 As to conditions: S. pombe 972 growth, higher = more signal, called active from +8 up or from −8 down.
The nature of experiment [4]: budding yeast growth modifiers under rapamycin – strain BY4716, OD600, 96 h, primary screen (AID 1091). Further: test concentration not given here. The following applies: S. cerevisiae BY4716 + rapamycin, higher = more signal, called active from +8 up or from −8 down.
Experiment [5] has as its target Torsin-1A-interacting protein 2 (Homo sapiens) (UniProt Q8NFQ8). Nature of the experiment: small molecules binding lysate-expressed LULL1 – cell lysate, human LULL1 lysate, 635/667 nm fluorescence, primary screen (AID 1092).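 Further: probe is lysate of COS7 cells overexpressing human LULL1; score merges per-feature 667 nm fluorescence with signal-to-noise.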 As to conditions: small-molecule microarray, hLULL1 lysate binding, 635 nm fluorescence; higher = more signal.
A short description of experiment [6]: optical density change of DRC41 E. coli – strain DRC41, OD650, 24 h, E. coli filamentation project, primary screen (AID 1093).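 Further: MC1000 strain lacking acrAB efflux and sulA so SOS filamentation is blocked; test concentration not given here.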 As to conditions: E. coli DRC41 growth, higher = more signal, called active from +8 up or from −8 down.
Experiment [7] is described as follows: probe aLefty2 binding to arrayed compounds – biochemical, biotinylated probe, 635/667 nm fluorescence, primary screen (AID 1094).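 Further: score merges spot fluorescence near 667 nm with spot signal-to-noise ratio.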 The following applies: small-molecule microarray, higher = more signal.
In experiment [8] the test system is Noggin (protein binding on small-molecule microarray). Put plainly: small molecules binding Noggin protein – biochemical, 635/667 nm fluorescence, primary screen (AID 1095).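 Further: score merges 667 nm feature fluorescence with signal to noise over triplicate slides.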 The following applies: 635 nm fluorescence, higher = more signal.
The target in experiment [9] is Neurogenic locus notch homolog protein 3 (Homo sapiens) (UniProt Q9UM47). Put plainly: small molecules binding NOTCH3 protein – biochemical, 635/667 nm fluorescence, primary screen (AID 1096). The following applies: small-molecule microarray, 635 nm fluorescence, higher = more signal.
Experiment [10] can be described thus: probe aEGFR binding to arrayed compounds – biochemical, biotinylated probe, 635/667 nm fluorescence, primary screen (AID 1097).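 Further: probe is a biotinylated anti-EGFR antibody binding compounds printed on slides; score combines fluorescence near 667 nm and signal to noise of each spot.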 The following applies: small-molecule microarray, higher = more signal.

SMILES strings stand for the structures. Active and inactive are the calls of the source.

Neurogenic locus notch homolog protein 3 (Homo sapiens), sequence (Q9UM47 whole entry, looked up): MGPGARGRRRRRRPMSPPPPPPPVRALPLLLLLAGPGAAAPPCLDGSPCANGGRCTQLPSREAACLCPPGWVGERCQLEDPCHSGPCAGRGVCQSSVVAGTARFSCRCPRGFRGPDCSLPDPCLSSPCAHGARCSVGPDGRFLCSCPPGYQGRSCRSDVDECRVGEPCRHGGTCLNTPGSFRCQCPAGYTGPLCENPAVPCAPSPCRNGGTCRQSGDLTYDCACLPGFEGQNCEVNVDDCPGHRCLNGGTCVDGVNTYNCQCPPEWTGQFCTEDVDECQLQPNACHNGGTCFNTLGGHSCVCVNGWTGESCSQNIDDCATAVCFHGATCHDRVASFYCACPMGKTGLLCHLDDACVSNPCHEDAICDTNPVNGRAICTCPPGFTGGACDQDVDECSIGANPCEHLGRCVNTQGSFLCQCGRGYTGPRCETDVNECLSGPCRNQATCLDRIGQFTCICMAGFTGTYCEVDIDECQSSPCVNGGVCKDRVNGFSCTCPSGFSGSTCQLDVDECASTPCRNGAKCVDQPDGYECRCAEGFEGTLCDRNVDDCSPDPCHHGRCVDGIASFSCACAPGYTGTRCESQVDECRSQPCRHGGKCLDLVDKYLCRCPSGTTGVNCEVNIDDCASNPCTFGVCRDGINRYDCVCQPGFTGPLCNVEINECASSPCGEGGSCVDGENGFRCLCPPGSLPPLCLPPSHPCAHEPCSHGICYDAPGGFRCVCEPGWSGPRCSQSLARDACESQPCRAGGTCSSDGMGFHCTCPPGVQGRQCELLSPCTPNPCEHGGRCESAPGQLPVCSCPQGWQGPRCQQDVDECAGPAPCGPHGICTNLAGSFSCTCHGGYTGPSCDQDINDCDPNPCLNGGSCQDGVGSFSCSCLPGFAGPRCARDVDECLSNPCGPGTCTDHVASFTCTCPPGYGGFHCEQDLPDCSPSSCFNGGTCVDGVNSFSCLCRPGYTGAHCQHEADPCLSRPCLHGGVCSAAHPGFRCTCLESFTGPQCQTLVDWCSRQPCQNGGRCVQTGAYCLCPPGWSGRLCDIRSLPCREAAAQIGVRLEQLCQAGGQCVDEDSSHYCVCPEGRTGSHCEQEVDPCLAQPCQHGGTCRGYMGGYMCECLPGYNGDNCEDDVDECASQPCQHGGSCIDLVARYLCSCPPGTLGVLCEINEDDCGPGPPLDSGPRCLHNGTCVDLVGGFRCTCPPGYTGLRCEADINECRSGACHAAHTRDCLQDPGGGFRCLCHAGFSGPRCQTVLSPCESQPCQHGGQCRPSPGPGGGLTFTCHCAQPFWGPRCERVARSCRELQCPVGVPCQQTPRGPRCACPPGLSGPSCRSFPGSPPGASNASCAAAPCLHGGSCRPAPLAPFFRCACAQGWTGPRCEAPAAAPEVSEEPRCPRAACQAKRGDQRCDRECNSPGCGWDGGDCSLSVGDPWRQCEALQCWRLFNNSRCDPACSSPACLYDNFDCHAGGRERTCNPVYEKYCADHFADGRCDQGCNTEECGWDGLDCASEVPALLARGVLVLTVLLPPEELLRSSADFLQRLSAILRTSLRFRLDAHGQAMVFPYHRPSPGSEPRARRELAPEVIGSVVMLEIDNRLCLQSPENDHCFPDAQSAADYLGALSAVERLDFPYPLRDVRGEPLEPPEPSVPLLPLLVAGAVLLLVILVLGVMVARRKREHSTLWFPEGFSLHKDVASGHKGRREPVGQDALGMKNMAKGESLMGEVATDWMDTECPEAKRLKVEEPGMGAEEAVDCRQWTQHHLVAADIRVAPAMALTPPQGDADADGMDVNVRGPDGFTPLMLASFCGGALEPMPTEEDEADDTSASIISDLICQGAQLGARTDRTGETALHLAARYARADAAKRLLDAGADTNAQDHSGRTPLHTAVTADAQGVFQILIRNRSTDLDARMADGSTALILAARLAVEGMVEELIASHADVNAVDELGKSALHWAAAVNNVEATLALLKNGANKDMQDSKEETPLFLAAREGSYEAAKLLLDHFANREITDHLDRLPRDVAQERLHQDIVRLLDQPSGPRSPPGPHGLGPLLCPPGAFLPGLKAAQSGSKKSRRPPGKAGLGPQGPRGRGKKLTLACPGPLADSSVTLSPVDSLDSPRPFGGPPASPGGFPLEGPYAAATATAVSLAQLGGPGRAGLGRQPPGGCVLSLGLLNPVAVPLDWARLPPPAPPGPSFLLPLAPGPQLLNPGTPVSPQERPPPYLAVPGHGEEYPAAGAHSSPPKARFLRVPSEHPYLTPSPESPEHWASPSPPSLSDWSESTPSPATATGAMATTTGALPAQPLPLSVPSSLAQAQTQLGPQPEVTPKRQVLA
Torsin-1A-interacting protein 2 (Homo sapiens), sequence (Q8NFQ8 whole entry, looked up): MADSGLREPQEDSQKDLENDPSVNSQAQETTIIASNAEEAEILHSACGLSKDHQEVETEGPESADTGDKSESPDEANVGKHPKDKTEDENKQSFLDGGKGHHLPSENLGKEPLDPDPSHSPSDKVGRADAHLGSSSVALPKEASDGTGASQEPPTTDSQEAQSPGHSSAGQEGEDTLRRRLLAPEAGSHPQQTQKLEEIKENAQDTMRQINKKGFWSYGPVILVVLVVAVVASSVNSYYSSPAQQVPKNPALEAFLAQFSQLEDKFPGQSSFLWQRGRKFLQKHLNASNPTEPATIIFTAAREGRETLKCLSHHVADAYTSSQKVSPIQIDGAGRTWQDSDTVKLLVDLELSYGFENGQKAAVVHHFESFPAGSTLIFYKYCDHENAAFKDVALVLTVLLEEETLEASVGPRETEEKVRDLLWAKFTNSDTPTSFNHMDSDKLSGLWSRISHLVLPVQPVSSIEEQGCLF

Consider `NC(=O)NCC#Cc1ccc2c(c1)[C@]1(C(=O)N2)[C@H](c2ccc(OCCO)cc2)N2[C@H](c3ccccc3)[C@H](c3ccccc3)OC(=O)[C@H]2[C@@H]1C(=O)N1CCCCCCC1`, for which the composite z-score in experiment [1] was determined as 1.09; in experiment [5] it was 3.3; in experiment [7], 1.73; in [8] it was 1.88; in [9], 1.04; in experiment [10] it was 1.06. The z-score is 1.57 (inactive) in experiment [2], 1.43 (inactive) in [3], 3.66 (inactive) in experiment [4] and -0.53 (inactive) in experiment [6].

`C=C[C@H](C)[C@H](OC(=O)Nc1ccc(SC)cc1)c1ccc(O)c2ccccc12`: the composite z-score was 0.214 in experiment [1]; 0.803 in experiment [5]; -0.125 in experiment [7]; 0.174 in experiment [8]; -0.673 in experiment [9]; -0.305 in experiment [10]. Further, the z-score was -21.7 (active) in [2], -20.8 (active) in experiment [3], -2.22 (inactive) in experiment [4] and 0.949 (inactive) in experiment [6].

For `O=C1c2ccccc2[C@](Cc2ccccc2I)(C(=O)NC2CC2)[C@H](c2ccc(CO)cc2)N1Cc1ccccc1Cl`, the composite z-score came out at 1.36 in [1]; 1.91 in experiment [5]; 0.349 in experiment [7]; 1.53 in experiment [8]; 0.856 in experiment [9]; 0.178 in experiment [10]. Further, the z-score in [2] is 0.07 (inactive); in experiment [3], 0.376 (inactive); in experiment [4], 1.57 (inactive); in experiment [6], -1.02 (inactive).

With `CC1=C2[C@@H](CCc3ccccc3)OB(O)C[C@@H]2[C@@H]2C(=O)C=CC(=O)[C@@H]2C1`, the composite z-score in [1] turned out to be 1.31; in experiment [5] it was 0.775; in experiment [7] it was 0.0037; in experiment [8], 0.642; in experiment [9], 1.1; in [10], 0.0484. For the same compound, the z-score in experiment [2] was -0.689 (inactive); in experiment [3] it was -15.6 (active); in [4] it was -0.679 (inactive); in experiment [6], -0.315 (inactive).

Take `O=C1O[C@@H](c2ccccc2)[C@@H](c2ccccc2)N2[C@@H](c3ccc(O)cc3)[C@]3(C(=O)Nc4ccc(C#CC5=CCCCC5)cc43)[C@@H](C(=O)Nc3nc4ccccc4s3)[C@H]12`: the composite z-score in experiment [1] was 1.54; in [5], 2.86; in experiment [7] it was 0.455; in experiment [8], 1.04; in experiment [9], 1.04; in [10], 0.127. In addition, the z-score in [2] is 0.424 (inactive); in [3], 0.015 (inactive); in experiment [4], 0.606 (inactive); in [6], 0.481 (inactive).

As for `CN1C(=O)C2C=CC(C(O)c3cccc4ccccc34)N(NC(=O)OC(C)(C)C)C2C1=O` (stereo not given), the composite z-score in [1] was 1.25; in experiment [5], 2.63; in [7], 0.712; in experiment [8], -0.773; in [9] it was 1.02; in experiment [10], 0.37. Also, the z-score is -1.04 (inactive) in experiment [2], -0.397 (inactive) in [3], -0.0612 (inactive) in experiment [4] and -0.094 (inactive) in experiment [6].

With `O=C1C[C@@](C(=O)O)(c2ccc([N+](=O)[O-])cc2)[C@@H](c2ccc(CO)cc2)N1CC12CC3CC(CC(C3)C1)C2`, the composite z-score in [1] came out at 1.54; in experiment [5], 2.3; in experiment [7], 0.0446; in experiment [8], 0.257; in experiment [9] it was 0.857; in [10], 0.06. Besides, the z-score in experiment [2] is 0.629 (inactive); in [3] it was -2.98 (inactive); in [4], 0.117 (inactive); in experiment [6] it was 0.91 (inactive).

For the compound `COC(=O)[C@@]1(Cc2ccc(OC)cc2)[C@H]2c3cc(C(=O)N(C)C)n(Cc4cc(F)c(F)c(F)c4)c3C[C@H]2CN1C(=O)c1ccccc1`, the composite z-score in experiment [1] is 0.456; in experiment [5] it was 3.44; in experiment [7], 0.625; in experiment [8], -0.217; in experiment [9], 1.04; in experiment [10], 0.58. Besides, the z-score was 0.725 (inactive) in experiment [2], 0.129 (inactive) in [3], 4.07 (inactive) in [4] and -0.909 (inactive) in experiment [6].

`CC1CC/C=C\[C@H]2OC34C=CCN(c5ccc(Cl)cc5)C(=O)[C@H]3N(C(CO)C(C)C)C(=O)[C@]4(C)C2C(=O)O1` (stereo not given in full): the composite z-score is -0.538 in [1]; 2.25 in experiment [5]; -0.166 in experiment [7]; -0.643 in experiment [8]; 0.161 in experiment [9]; -0.233 in [10]. Further, the z-score in experiment [2] is 1.04 (inactive); in experiment [3], -0.775 (inactive); in experiment [4], -0.439 (inactive); in [6] it was -0.304 (inactive).

Regarding `CC(C)(C)OC(=O)CC[C@@]1(C(=O)N2CCCCC2)N=C(c2ccc(OCCCO)cc2)O[C@@H]1c1ccccc1CN=[N+]=[N-]`, the composite z-score in experiment [1] was 1.54; in [5] it was 3.66; in [7], 0.208; in [8], 0.39; in experiment [9] it was 1.05; in experiment [10], 0.0026. For the same compound, the z-score was -0.492 (inactive) in [2], -0.689 (inactive) in experiment [3], -0.0683 (inactive) in experiment [4] and 0.308 (inactive) in experiment [6].

Take `C=CCC(OC(C)=O)[C@@H]1[C@@H](N(Cc2cccc3ccccc23)C(=O)c2ccc(C)cc2)c2cc(OCCCO)ccc2N1C(=O)c1ccc2ccccc2c1` (stereo not given in full): the composite z-score in experiment [1] was 0.377; in [5], 1.19; in experiment [7], -0.0574; in [8], 0.684; in experiment [9], 0.103; in experiment [10], -0.0432. Besides, the z-score was -0.844 (inactive) in experiment [2], 0.148 (inactive) in experiment [3], -0.302 (inactive) in [4] and 0.649 (inactive) in experiment [6].

Consider `CC(C)CNC(=O)[C@@]1(C)c2ccccc2C(=O)N(Cc2ccccc2)[C@H]1c1ccc(CO)cc1`, for which the composite z-score in experiment [1] was -0.579; in experiment [5], 3.04; in [7], 0.0397; in experiment [8], -1.79; in experiment [9], -0.643; in experiment [10], -0.285. Further, the z-score in experiment [2] was -1.79 (inactive); in experiment [3] it was -0.849 (inactive); in experiment [4] it was -0.879 (inactive); in experiment [6], -0.483 (inactive).

As to `COC(=O)[C@@]1(Cc2ccc(F)cc2)[C@H]2c3cc(C(=O)N4CCCC4)n(Cc4ccccc4)c3C[C@H]2CN1C(=O)c1ccccc1`, the composite z-score in experiment [1] is -0.101; in experiment [5] it was 3.22; in experiment [7], 0.391; in [8], -0.486; in experiment [9], 0.783; in [10], 0.0953. Further, the z-score was -0.136 (inactive) in experiment [2], 1.31 (inactive) in experiment [3], 1.24 (inactive) in experiment [4] and 0.21 (inactive) in [6].

(Values after PubChem BioAssay.)
